CSC inhib = cancer stem cell viability inhibitors, primary screen, luminescence; cancer stem cell-like cells viability; inhibition, % at 7.5 µM; AID 2717, 2010; 1.1% of 300,000 active; in the data active = inhibition above about 75%; tested in HMLE shEcad cells
Mdm2 MdmX PPI = inhibitors of human Mdm2-MdmX association, primary screen, cell-based, luminescence, split luciferase, SaOS-2, uHTS. Protein Mdm4 (Homo sapiens) + E3 ubiquitin-protein ligase Mdm2 (Homo sapiens), …. SaOS-2 split-luciferase Mdm2/MdmX complementation. inhibition, % at 8 µM. 3% of 330,000 active;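 active = inhibition of at least 50% at 8 µM in the primary screen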
Target sequence (O15151 whole entry, looked up): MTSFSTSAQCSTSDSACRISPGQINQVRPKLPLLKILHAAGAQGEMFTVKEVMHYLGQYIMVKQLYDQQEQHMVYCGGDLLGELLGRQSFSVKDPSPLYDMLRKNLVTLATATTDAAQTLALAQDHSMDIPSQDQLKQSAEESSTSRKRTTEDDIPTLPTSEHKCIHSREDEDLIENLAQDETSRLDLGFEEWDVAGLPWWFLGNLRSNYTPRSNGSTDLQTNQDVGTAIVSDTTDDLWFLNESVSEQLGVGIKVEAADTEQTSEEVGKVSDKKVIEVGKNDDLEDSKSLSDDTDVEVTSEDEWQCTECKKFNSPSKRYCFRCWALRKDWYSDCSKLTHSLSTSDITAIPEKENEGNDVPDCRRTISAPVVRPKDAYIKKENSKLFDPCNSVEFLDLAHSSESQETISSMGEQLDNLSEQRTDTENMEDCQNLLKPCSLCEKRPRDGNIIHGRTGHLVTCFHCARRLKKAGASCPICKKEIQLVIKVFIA
Target sequence (Q00987 whole entry, looked up): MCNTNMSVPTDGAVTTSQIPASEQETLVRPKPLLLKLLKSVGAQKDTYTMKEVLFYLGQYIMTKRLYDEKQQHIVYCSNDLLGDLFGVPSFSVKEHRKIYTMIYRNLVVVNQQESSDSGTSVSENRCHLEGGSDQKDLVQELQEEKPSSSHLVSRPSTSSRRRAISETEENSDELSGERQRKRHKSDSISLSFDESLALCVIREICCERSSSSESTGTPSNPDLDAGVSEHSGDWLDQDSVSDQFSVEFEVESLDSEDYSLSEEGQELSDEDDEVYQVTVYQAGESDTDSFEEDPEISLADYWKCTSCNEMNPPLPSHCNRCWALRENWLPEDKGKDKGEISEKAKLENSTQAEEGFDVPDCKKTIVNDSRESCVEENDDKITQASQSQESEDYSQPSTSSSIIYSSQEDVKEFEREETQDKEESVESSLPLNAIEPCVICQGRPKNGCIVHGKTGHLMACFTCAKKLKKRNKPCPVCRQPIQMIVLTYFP
Beta cell apopt = inhibitors of cytokine-induced beta cell apoptosis, primary screen, luminescence | INS-1E cytokine-induced death, ATP luminescence, 48 h; percent of positive-control rescue, neutral wells zero | protection from apoptosis, % (concentration not given with the values) | 0.8% of 300,000 active | AID 435005, 2010;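 active = Every replicate reaches about 75%, or at least half do and their mean reaches it too, limit read from the data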;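 note: 0% = cytokine-treated negative control wells and 100% = positive control rescue; higher means more ATP so stronger rescue from cytokine killing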
Jurkat NFkB inh = inhibitors of induced NF-kB luciferase reporter, primary screen, TCR NF-kB activation inhibitor project, cell-based, luminescence, uHTS; inhibition, % at 4 µM; 0.53% of 330,000 active; Jurkat, PMA/ionomycin-induced NF-kB luciferase reporter; in the data active = inhibition above about 50%
Gli-Sufu antag = Gli-Sufu pathway antagonists, primary screen, luciferase luminescence, Sufu-KO-LIGHT cells, uHTS; Sufu-KO-LIGHT fibroblasts, Gli luciferase reporter luminescence; inhibition, % at 5 µM; 0.74% of 340,000 active;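 active = inhibition above about 55%, limit read from the data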;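 note: 0% = DMSO-treated cells and 100% = wells with medium but no cells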
697 NFkB inh = inhibitors of PMA/ionomycin-induced NF-kB reporter, 697 cells, primary screen, B-cell NF-kB inhibitor project, cell-based, luminescence, uHTS | 697 B-cell NF-kB luciferase reporter, 16 h | 0.33% of 330,000 active | inhibition, % at 4 µM | AID 435022, 2010; in the data active = inhibition above about 35%
697 NFkB conf = PMA/ionomycin-induced NF-kB reporter inhibitors, 697 retest, confirmation, B-cell NF-kB inhibitor project, cell-based, luminescence, single concentration | shares compounds with 697 NFkB inh | 35% of 2,000 active | 697 B-cell NF-kB luciferase, 16 h | inhibition, % at 4 µM | AID 449746, 2010; in the data active = inhibition mostly above about 28%, no sharp cut-off; inactive = mostly below about 22%
The depositor's hits bear a star; i = inactive; . = no result given. Shown are actives, neighbours in structure and some others; about 4.5% of the full set was active somewhere.

SMILES	CSC inhib	Mdm2 MdmX PPI	Beta cell apopt	Jurkat NFkB inh	Gli-Sufu antag	697 NFkB inh	697 NFkB conf
CCN(CC)CCOC(=O)c1ccc(NC(=O)COc2cc(=O)n(CC)c3ccccc23)cc1	-10.8	27.2	-4.4	5.3	6.5	39.3*	44.8*
O=C(Nc1ccc2c(c1)OCCO2)c1cccc(Cl)c1	-0.1	-79.2	.	-137.0	-43.0	-68.5	.
C=CCCN(C(CC(C)C)C(=O)OC)S(=O)(=O)c1ccccc1Br (stereo not drawn)	-14.4	8.7	1.3	14.2	7.5	8.6	.
COCc1ccc(C(=O)N2CCC(CCC(=O)Nc3cccc(C)c3)CC2)s1	-2.1	-4.6	3.1	18.7	9.2	39.1*	16.7
CCC(=O)Nc1cc(-c2nn(C)c(=O)c3ccccc23)ccc1N1CCCCC1	3.4	48.8	10.0	18.2	15.9	31.0	.
CCN(CC)CCOC(=O)c1ccc(NC(=O)CCCN2C(=O)S/C(=C/c3ccc(OC)cc3)C2=S)cc1	22.7	48.1	-2.0	-13.0	45.7	52.3*	60.2*
CC(=O)Nc1ccc(NC(=O)CCc2nc3sc4c(c3c(=O)[nH]2)CCCC4)cc1	.	11.2	0.9	10.2	-5.3	18.5	.
COc1ccc(NS(=O)(=O)c2cc(NC(=O)c3nn(C)c(=O)c4ccccc34)ccc2OC)cc1	5.9	46.4	8.3	3.4	-1.4	37.4*	22.1
CCC(=O)Nc1nc(C)c(-c2csc(Nc3ccc(C(=O)O)cc3)n2)s1	.	19.6	.	4.1	10.3	-3.6	.
CCc1ccccc1NC(=O)CN1CCN(CC(=O)Nc2ccc3c(c2)OC2(CCCCC2)O3)CC1	.	.	.	.	4.8	.	.
CCN1C(=O)/C(=C\N(C)C)NC1=S	1.8	2.1	4.7	-2.6	-18.3	13.0	.
COc1cc2c(cc1OC)[C@@H](NC(=O)CCc1ccccc1)[C@H](OCc1ccccc1)C2	.	10.4	.	.	-11.5	13.0	.
CCOC(=O)C1CCN(C/C=C/c2ccccc2OC)CC1	-4.6	6.4	-0.3	0.9	-5.2	37.6*	-1.7
COc1ccc(-c2ccc(OC)c([C@H]3[C@H]4C=CC[C@@H](C)[C@@H]4C(=O)N3Cc3ccccc3)c2)cc1C	49.7	12.0	-0.5	17.8	13.1	41.6*	51.0*
Cc1cccc(OCCC(=O)Nc2ccc(Cl)cc2F)c1	-0.6	26.5	-5.7	10.1	-0.6	11.9	.
CC[C@]1(C(=O)OC)[C@H]2C(=O)N(Cc3ccccc3)C(=O)[C@H]2[C@H]2CN(C)C(=NCc3ccccc3)N21	.	0.9	.	.	-8.1	0.2	.
O=C(COC(=O)C1CC1)Nc1ccc(OC(F)F)cc1	0.3	19.5	2.2	7.3	5.8	21.6	.
COc1ccc2[nH]c(CN3CCC(n4nccc4NC(=O)C4CC4)CC3)c(C)c2c1	.	25.1	-2.6	5.3	16.6	-2.5	.
Cc1ccc(N2C(=O)CCC(C(=O)O)C2c2cccs2)cc1 (stereo not drawn)	-12.6	4.1	-4.2	11.0	21.2	18.9	.
O=C(NCCCN1CCOCC1)c1cc(-c2cccs2)on1	2.7	-45.4	17.4	-23.7	-5.0	47.8*	23.7
Cc1ccc(Nc2nc(N)nc(-c3oc4ccccc4c3C)n2)cc1	40.1	25.9	67.4	37.5	11.7	-480.3	i
COc1ccc(N(C(=O)c2ccco2)C(C(=O)NC2CCCCC2)c2cccs2)cc1OC (stereo not drawn)	-17.6	22.2	-3.2	-8.3	-101.1	17.5	.
COc1ccc(C(=O)Nc2ccc3oc(-c4cccc(F)c4)nc3c2)cc1OC	5.7	8.7	.	-1.7	4.2	-6.6	.
CCOC(=O)c1nn(-c2ccccc2)c(C#N)c1NC(=O)c1nn(CC)cc1Br	-3.5	24.2	16.0	13.0	22.8	37.0*	40.2*
COc1cc(/C=C/C(=O)OCC(=O)c2ccc3c(c2)NC(=O)CO3)ccc1OC(F)F	.	-19.8	2.0	-6.6	9.2	5.4	.
SMILES	CSC inhib	Mdm2 MdmX PPI	Beta cell apopt	Jurkat NFkB inh	Gli-Sufu antag	697 NFkB inh	697 NFkB conf
COC(=O)c1c(NC(=O)CC2SC(N)=NC2=O)sc(C)c1C (stereo not drawn)	-15.6	11.2	-9.2	6.0	-13.6	15.7	.
COc1ccc(OC)c(NC(=O)c2[nH]c(C)c(C(C)=O)c2C)c1	-4.3	30.2	1.5	-2.7	-13.2	35.9*	33.5*
Cc1ccc(C(=O)NCCCNC(=O)COc2ccc(C)c(C)c2)cn1	-2.1	16.6	-1.4	0.4	-5.8	6.8	.
Cn1c(=N)n(CC(=O)c2ccccc2)c2ccccc21	-2.9	-62.3	.	-37.4	-61.8	-286.9	-258.9
O=C(CN1C(=O)c2ccccc2S1(=O)=O)NCCSCc1c(F)cccc1Cl	-2.0	6.3	-5.6	4.8	-5.3	17.5	.
COc1cc(/C=C(\C#N)c2nc3ccccc3[nH]2)ccc1OC(=O)c1ccco1	16.8	-23.7	-4.6	-53.8	-20.9	11.3	.
O=C(/C=C/c1ccccc1)Nc1ccc2c(c1)OCCO2	-4.2	-51.8	4.5	-80.8	-154.4	-293.2	-418.5
COC(=O)C(Cc1c[nH]c2ccccc12)NC(=O)c1cccs1 (stereo not drawn)	-12.5	-0.7	-1.5	-33.6	1.8	-25.3	.
O=C(CCn1nnnc1CN1CCOCC1)N1CCC(c2cccc(Cl)c2)C1 (stereo not drawn)	-4.0	-21.7	-1.2	4.9	9.0	-7.5	.
Cc1ccc(-c2cc(C(=O)NCCCN3CCOCC3)no2)cc1	-7.9	-10.6	-3.7	2.0	38.1	86.6*	85.3*
CCn1cc(/C=C(\NC(=O)c2ccccc2Cl)C(=O)NCCN2CCOCC2)c2ccccc21	5.5	0.9	-3.6	13.3	9.9	14.5	.
COCCn1cnc2c1c(=O)n(Cc1ccc(C#N)cc1)c(=O)n2Cc1ccccc1	-12.9	13.4	-7.3	5.6	-14.0	-3.3	.
CC(C)(C)c1ccc(C(=O)NC(=O)COC(=O)c2ccc(Br)o2)cc1	-5.8	17.6	1.5	-14.4	2.8	-34.8	.
CC(C)(C)c1ccc(-c2cc(N)n[nH]2)cc1	-2.3	27.8	-6.5	-50.1	7.1	44.0*	45.0*
CC/C(=N/Nc1ccc(Cl)cc1)c1cnnc(SC)n1	5.6	-16.3	-4.6	-4.1	7.9	35.5*	17.0
C=CCSc1cc(C)nc2c(-c3ccccc3)cnn12	40.3	-98.0	8.5	-125.0	-51.1	-200.5	.
COc1ccccc1OC(=O)c1cc2ccccc2oc1=O	-8.8	20.7	-8.6	6.0	-2.6	-1.3	.
O=C(NCCc1ccco1)C(=O)NCC1OCCCN1S(=O)(=O)c1cc(F)ccc1F (stereo not drawn)	-0.8	-3.5	-11.5	18.5	-1.0	16.1	.
CCOC(=O)C1CCN(C(=O)c2ccccc2NC(C)=O)CC1	.	-2.0	-3.5	11.3	6.5	38.8*	7.5
Cc1ccc(C)c(S(=O)(=O)N2CCN(C(=O)Cc3ccccc3)CC2)c1	-4.5	18.9	-1.4	-10.9	4.3	10.1	.

Bioassay records (PubChem BioAssay)
